KB-3-1 tox: kills parental KB-3-1 adenocarcinoma cells; KB-3-1 viability, CellTiter-Glo ATP luminescence, 72 h; Potency, µM (doses to about 46.1 µM), most hits filed as cytotoxic; 400,000 compounds, 1.4% hits; AID 1347075; further: on the % scale 0 is the no-effect control and ±100 the full control effect; nearly all actives have a fitted effect of over 60% in size
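Screening of KB-3-1 cells (DMEM, 10% FBS, phenol-red free) ran from lowest to highest compound concentration; after 72 h at 37 °C viability was read luminescently and curves fitted.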
S2 tox: cell viability loss in ATXN counter-screen | S2 cells (HEK-293 line with an ATXN2-luciferase reporter) viability, CellTiter-Fluor protease fluorescence, 24 h | Potency, µM (doses to about 56.7 µM), usual class: cytotoxic | 400,000 compounds, 0.49% hits | AID 651635; further: nearly all actives have a fitted effect of over 40% in size
KB-V1 MDR tox: KB-V1 MDR subline cytotoxicity; KB-V1 MDR cells viability, CellTiter-Glo, 72 h; Potency, µM (highest dose often 46.1 µM), actives largely listed as cytotoxic; 400,000 compounds, 3.4% hits; further: on the % scale 0 is the no-effect control and ±100 the full control effect; nearly all actives have a fitted effect of over 60% in size
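Luminescent ATP read-out (CellTiter-Glo, 10 min) measures survival of drug-selected KB-V1 MDR cells after 72 h, 37 degrees C compound exposure. Medium: phenol-red-free DMEM, 10% FBS. Values from fitted concentration-response curves.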
ATXN2 expr inh: inhibitors of ATXN2 expression; HEK-293 ATXN2-luciferase reporter, luminescence, 24 h; Potency, µM (doses to about 57 µM), inactives show top-dose activity change, negative = inhibition, actives largely listed as inhibitors; 360,000 compounds, 0.72% hits; AID 1745845; further: on the % scale 0 is the no-effect control and ±100 the full control effect; nearly all actives have a fitted effect of over 55% in size
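ATXN2-luciferase reporter cells (luciferase flanked by upstream and downstream ATXN2 gene portions) were treated 24 h at 37 °C with compounds at up to 57 uM. SteadyGlo luminescence gave expression; GF-AFC fluorescence gave viability.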
HT1080NT lethal: kills 2HG-producing HT-1080-NT fibrosarcoma cells; HT-1080-NT fibrosarcoma viability, CellTiter-Glo ATP luminescence, 48 h; Potency, µM (titrated, usually from 46.1 µM), for the others: at the top dose activity, negative = less viability, most hits filed as cytotoxic; 360,000 compounds, 1.6% hits;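 further: NT is the 2HG producing partner of a matched IDH1 knockdown line; 0% = DMSO-treated cells and -100% = media-only wells without cells; nearly all actives have a fitted effect of over 55% in size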
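HT-1080-NT; 750 cells/well; 5% FBS RPMI; 48 h compound, 37 degrees C; CellTiter-Glo luminescence; curve fitting and curve-class assignment.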
HT1080 IDH1KD tx: HT-1080 IDH1 knockdown cell toxicity (counter line) | HT-1080 IDH1 knockdown viability, ATP luminescence, 48 h | 360,000 compounds, 2% hits | Potency, µM (top dose mostly 46.1 µM), without a hit: top-dose activity, negative = toxicity, most hits filed as cytotoxic | AID 686971;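 further: 0% = DMSO wells and -100% = cell-free medium wells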
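% activity derives from luminescence (CellTiter-Glo), normalised to DMSO and no-cell wells. HT-1080-IDH1KD cells, 750/well, had 48 h compound exposure at 37 °C.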
An asterisk follows results filed as active; i = inactive; ? = inconclusive; · = no result given. In the library only some 6.2% were active in any assay of this set; here they are far more common. The call rests on the fitted dose curve; in most records, active means well fitted curve in the direction sought with a large enough effect; inconclusive means small, poorly fitted or top-dose-only effect, or another doubt; inactive means no such curve, though single readings can be large; an effect the other way counts as inactive or inconclusive. Potency means the concentration at half of the fitted maximal effect.

SMILES	KB-3-1 tox	S2 tox	KB-V1 MDR tox	ATXN2 expr inh	HT1080NT lethal	HT1080 IDH1KD tx
CC1CCCN(C(=O)c2ccc3c(=O)n(C4CCCC4)c(=S)[nH]c3c2)C1 (stereo unspecified)	i	i	i	-31%	-2%	1%
CC(C)c1ccc(COc2ccc(C(=O)N3CCOCC3)cc2)cc1	i	i	?	·	-12%	-19%
Cc1nc2ccc(CN(C)c3ccc(C(=O)N[C@@H](CCC(=O)O)C(=O)O)s3)cc2c(=O)[nH]1	·	i	·	0.1µM*	·	·
O=C1N(Cc2ccccc2Cl)c2ccccc2C1(O)c1c[nH]c2ccccc12 (stereo unspecified)	i	i	?	0%	·	·
Cc1cccc(-n2ncc3c(N4CCN(c5ccccc5)CC4)ncnc32)c1	i	·	i	·	·	·
Cc1cccc(NC2=Nc3ccccc3N3C2=Nc2c(c(C)nn2-c2ccccc2)C3c2ccc(O)c(O)c2)c1 (stereo unspecified)	?	i	?	?	15µM*	16µM*
CNC(=O)CSc1nc(N)c2c3c(sc2n1)CCC3	i	i	21µM*	24%	11%	-23%
CCOc1cc2[nH]c(=O)n(CCC(=O)NCCc3ccc(OC)c(OC)c3)c(=O)c2cc1OCC	i	i	i	5%	29µM*	?
CCCCN(C)CCCNC(=O)Cn1ncc2c3ccccc3n(Cc3cccc(Cl)c3)c2c1=O	i	i	i	-20%	·	·
CCc1ccc(NC(=O)NCC2CCN(Cc3cccc(Cl)c3)CC2)cc1	?	?	i	·	?	-7%
Cc1c(Nc2nc(-c3ccc(Cl)cc3)cs2)c(=O)n(-c2ccccc2)n1C	?	i	7.3µM*	-11%	-7%	-17%
CC1=C(C(=O)N(C(C)C)C(C)C)CC(CC(=O)NC(c2ccccc2)c2ccccc2)C(=O)N1CCC1=CCCCC1 (stereo unspecified)	?	·	?	0%	?	?
C[C@@H](NCCc1ccc(O)cc1)[C@@H](O)c1ccc(O)cc1	?	i	i	4%	16%	5%
CCN(C(C)=O)c1nc(CSc2nnc(NC(C)C)s2)cs1	i	i	23µM*	-2%	12%	7%
Cc1c(CCC(=O)NCCCCCC(=O)O)c(=O)oc2c(C)c3oc4c(c3cc12)CCCC4	i	i	i	·	0%	0%
CC(=O)c1cccc(NC(=O)C2Cc3c(-c4ccccc4)ccnc3O2)c1 (stereo unspecified)	i	?	i	-23%	-14%	-30%
CCOc1cc(/C=N/NC(=O)c2cc(-c3cccc(OC)c3)nc3ccccc23)ccc1O	?	?	?	?	-24%	?
CCOC(=O)c1c(C)[nH]c(C)c1C(=O)CSc1nc2ccccc2[nH]1	i	i	23µM*	3%	-1%	-14%
COc1ccc(-n2nnnc2-c2cnc(N3CCCC3)nc2C(F)(F)F)cc1	18µM*	i	5.2µM*	-11%	-3%	-21%
Nc1ccc(C23CC4CC(CC(CO)(C4)C2)C3)cc1	i	i	i	15%	1%	4%
COc1ccc(NC(=O)c2cc(S(=O)(=O)N3CCCC3)oc2C)cc1	i	i	?	·	-13%	1%
COc1ccc(-n2nc3cc(C)c(NC(C)=O)cc3n2)cc1	i	i	i	8.9µM*	16%	19%
Cc1nnc(NC(=O)CSc2nc3c([nH]c4ccccc43)c(=O)n2-c2ccc(Cl)cc2)s1	i	i	i	5%	·	·
Cc1cc(/C=N/n2cnnc2)c(C)n1-c1ccc2c(c1)OCO2	i	i	5.2µM*	-9%	-2%	-16%
NC(=O)CCCn1c(C(=O)c2ccc(Cl)cc2)c2ccc([N+](=O)[O-])cc2[n+]1[O-]	?	18µM*	?	?	-25%	-12%
COc1cc(NC(=O)CSc2nc3ccccc3n2-c2ccccc2)c(C)cc1[N+](=O)[O-]	i	i	8.2µM*	-9%	0%	-5%
